# Laboratory results as given in PubChem BioAssay AID463173 (ICCB-Longwood Screening Facility, Harvard Medical School, 2010).
# Out of some 52,000 compounds screened, about 4,300 (8.3%) were called active. What follows is part of a selection rich in actives, with near analogues and random picks from the rest. Unmarked numbers belong to inactive results. Cut-off read from the data, not from the text of the source: active = survival mostly below about 52% (no sharp cut-off); inactive = mostly above about 56%.
# System: DeltatarO mutant
# Test: growth inhibition of S. aureus wild type versus tarO mutant, primary screen, teichoic acid synthesis inhibitors, RN4220, OD600 (AID 463173)
# Conditions: OD600, 18 h, hits give low values, screened at 18.75 µg/mL (by protocol)
row,SMILES,survival
1,Cc1ccc(-c2cc(C(=O)N3CCCC3)no2)cc1,98%
2,CC(C)C(=O)c1cn(CC(=O)NCc2cccs2)c2ccccc12,88%
3,Cc1ccc(NS(=O)(=O)c2ccc3nc(-c4ccccc4)[nH]c3c2)cc1Cl,6% (active)
4,Cc1cccc(N2CCN(CCNC(=O)Nc3ccc(Cl)cc3)CC2)c1C,66%
5,CC1(c2ccc(Cl)cc2Cl)OCC(Cn2cncn2)O1 (configuration not stated),83%
6,Cc1ccc(C)c(N2CCN(C(=O)CN3C(=O)COc4ccc(S(=O)(=O)N5CCCC5)cc43)CC2)c1,85%
7,COc1ccc(-n2ccnc(NCc3ccc(Cl)cc3)c2=O)cc1,8% (active)
8,CC(C)CCNC(=O)c1c[nH]c2ccc(S(=O)(=O)Nc3cccc(C(F)(F)F)c3)cc2c1=O,74%
9,N#Cc1ccc(OC(=O)c2cc(-c3ccc4c(c3)OCCO4)on2)cc1,117%
10,CCN(C(=O)c1sc2cc(OC)ccc2c1Cl)c1ccccc1,0% (active)
11,Cc1ccc(CNC(=O)CCCn2c(=O)c3ccccc3n(CC(=O)Nc3ccc(C)c(C)c3)c2=O)cc1,78%
12,CCC1(c2csc(Nc3ccccc3C)n2)CCC(=O)O1 (configuration not stated),89%
13,CC(Sc1nc(-c2ccccc2)cc(C(F)(F)F)n1)C(=O)N1CCCC1 (configuration not stated),101%
14,CC1=C(C(=O)Nc2cccnc2)C(c2ccccc2Cl)n2nc(-c3ccccc3)nc2N1 (configuration not stated),74%
15,CCOC(=O)Cc1c(C)nc2c(-c3ccc(OC)c(OC)c3)c(C)nn2c1C,82%
16,Cc1ccc(C(C)C)c(OCC(=O)Nc2cccc(NC(=O)c3ccco3)c2)c1,10% (active)
17,Cc1oc(-c2ccc(Cl)cc2)nc1Cn1c(=O)cc(-c2ccccc2)c2c(C)nn(C)c21,88%
18,COc1cccc(-n2c(SCC(=O)N3CCCCC3)nc3c([nH]c4ccccc43)c2=O)c1,20% (active)
19,Cc1[nH]c2ccccc2c1C1(O)C(=O)N(Cc2ccccc2)c2ccc(Br)cc21 (configuration not stated),3% (active)
20,COc1cc(CN2CCN(C(=O)c3cccc4ccccc34)CC2)cc(OC)c1OC,72%
21,CC1=C(c2ccc(C(C)C)cc2)S(=O)(=O)N=C1N1CCC(C(=O)NCc2ccc(C)o2)CC1,67%
22,COc1ccc(-c2nc3ccccc3s2)cc1NC(=O)c1cc2ccccc2o1,38% (active)

row,SMILES,survival
1,COc1ccc(N2CCN(C(=O)Cn3c(-c4cccs4)cc4ccccc43)CC2)cc1,80%
2,CC1=C(C(=O)Nc2ccccc2Br)C2(CCC(C)CC2)OC1=O (configuration not stated),83%
3,O=C(Nc1nnc2n1CCS2)c1ccccc1C(F)(F)F,93%
4,Cc1cc(C)cc(NC(=O)CCS(=O)(=O)c2ccc3nc(C)sc3c2)c1,50%
5,Cc1ccc(S(=O)(=O)c2nnn3c2nc(NC2CCCCC2)c2sccc23)cc1C,35% (active)
6,CC1Oc2ccccc2N(CC(=O)NCc2ccccc2)C1=O (configuration not stated),92%
7,OCCN(CCO)c1ncnc2c1cnn2-c1ccc(F)cc1,6% (active)
8,Nc1nc(SCC(=O)N(CCO)CCO)nc2sc3c(c12)CCCC3,110%
9,Cc1nn(-c2ccc(N3CCCCC3)nn2)c(C)c1CCC(=O)NCc1ccc(Cl)cc1,79%
10,COc1ccc(N2CCN(C(CNC(=O)C(=O)NCc3cccnc3)c3cccnc3)CC2)cc1 (configuration not stated),102%
11,COc1cc2c(cc1NC(=O)COc1ccc(Cl)cc1)oc1ccccc12,46% (active)
12,COc1ccc(-c2nc3nc(C)cc(Nc4cccc(C(F)(F)F)c4)n3n2)cc1,63%
13,O=C(NCC(c1cccnc1)N1CCc2ccccc2C1)C(=O)Nc1ccc(F)cc1F (configuration not stated),107%
14,Cc1ccc(-n2ncc(C(=O)NCCCN3CCN(c4cccc(Cl)c4)CC3)c2-n2cccc2)cc1,75%
15,O=C(Nc1ccccc1)c1ccc(S(=O)(=O)N2CCCC2)cc1,94%
16,CCCc1nn2c(=O)cc(COC(=O)c3ccc(NC(=O)COc4ccc(F)cc4)cc3)nc2s1,37% (active)
17,CCOC(=O)N1CCc2c(sc(NCc3ccc(N(C)C)cc3)c2C(=O)Nc2ccc(OC)cc2)C1,77%
18,COc1ccc(-c2cc(C(=O)Nc3c(C)n(C)n(-c4ccccc4)c3=O)no2)cc1,46% (active)
19,COc1cccc(NC(=O)c2oc3ccccc3c2NC(=O)c2cc3ccccc3o2)c1,51%
20,O=C(CSc1nc2c(oc3ccccc32)c(=O)[nH]1)Nc1cccc(Cl)c1,37% (active)
21,COc1ccc(NC(=O)CSc2oc(-c3cccs3)nc2S(=O)(=O)c2ccc(Br)cc2)c(OC)c1,57%
22,COc1ccc(Cl)cc1NC(=O)c1cc2c(s1)-c1ccccc1OC2,74%

row,SMILES,survival
1,CCOC(=O)Cn1c(=O)n(CC2CCCO2)c2nc(-c3ccc(C(C)C)cc3)nc(C(N)=O)c21 (configuration not stated),6% (active)
2,Cc1ccccc1OCC(=O)Nc1ccc(-c2nc3cc(Cl)cc(Cl)c3o2)cc1,62%
3,COc1ccc(Nc2cc(C)c3cc(NC(=O)c4cc(OC)cc(OC)c4)ccc3n2)cc1,94%
4,O=C(NCc1ccc(F)cc1)c1cnc(N2CCOCC2)c2ccccc12,95%
5,Cc1c2cnn(CC(=O)NCc3ccc(Cl)cc3)c(=O)c2c(C)n1Cc1ccc(F)cc1,62%
6,CC(C)(C)OC(=O)N1CCC(c2c(C(=O)N3CCOCC3)cnn2-c2ccccc2Cl)CC1,78%
7,Cc1ccc(C)c(NC(=O)Cn2cnc3nc4c(cc3c2=O)CCCC4)c1,89%
8,Cc1ccc2[nH]c(=O)c(CN(C(=O)c3cccc(Cl)c3)C(C)(C)C)cc2c1,94%
9,COc1ccc(OCC(O)Cn2c(=N)n(CCN3CCCCC3)c3ccccc32)cc1 (configuration not stated),46%
10,COc1cccc(NC(=O)c2oc3ccccc3c2NC(=O)COc2ccccc2C)c1,122%
11,Cc1ccccc1CN1C(=O)c2ccccc2S(=O)c2ccc(C(=O)NCc3ccco3)cc21 (configuration not stated),71%
12,CCc1ccc(-n2c(=O)c3cccnc3n2CC(=O)Nc2ccccc2C(F)(F)F)cc1,71%
13,O=c1c2oc3ccccc3c2n(Cc2ccccc2F)c(=O)n1Cc1ccco1,77%
14,CCOc1cc(CNC(=O)c2cc(-c3ccc(Cl)s3)nc3ccccc23)ccc1OC,84%
15,COc1ccc(OC)c(NS(=O)(=O)c2ccc(-c3cc(C)no3)s2)c1,88%
16,COc1cccc(NC(c2nnc(-c3ccccc3)o2)c2ccc(F)cc2Cl)c1 (configuration not stated),54%
17,Cc1nc(N2C(=O)c3oc4ccccc4c(=O)c3C2c2cccc(OCCC(C)C)c2)sc1C (configuration not stated),59%
18,Oc1ccccc1C1OC2CCCCC2C2=CCCCC21 (configuration not stated),34% (active)
19,COCCNC(=O)c1ccc2c(c1)N(Cc1c(F)cccc1Cl)C(=O)c1ccccc1S2,78%
20,CC1=C(C(=O)OC2CCCCCC2)C(c2c(Cl)cccc2Cl)CC(=O)N1 (configuration not stated),32% (active)
21,O=C(OC(C(=O)NC1CCCC1)c1cccnc1)C1=Cc2ccccc2OC1 (configuration not stated),96%
22,CC1CCCCN1Cc1c(O)ccc2c(=O)c(-c3ccccc3Cl)c(C(F)(F)F)oc12 (configuration not stated),55%

row,SMILES,survival
1,Cc1ccc(Cc2nc3ccccc3nc2SCC(=O)NCCC(C)C)cc1,112%
2,O=C(CN1CCC(n2nnc3cc(C(F)(F)F)ccc32)CC1)Nc1ccc(N2CCCC2)cc1,86%
3,C=CCNC(=O)Cc1c(O)c2ccccc2[nH]c1=O,101%
4,CC(C)NC(=O)c1ccc(-n2c(-c3ccccc3)cc3c2CCCCC3)cc1,108%
5,COc1ccc(NC(=O)c2c(NC(=O)c3cccc(C)c3)sc3c2CCC3)cc1,64%
6,COc1ccc(-c2nc(C)c(CCNC(=O)c3cc(OC)c(OC)c(OC)c3)s2)cc1OC,64%
7,Cn1c(=O)n(CCc2ccccc2)c(=O)c2c1nc1n2CCN1c1ccc(Cl)cc1,76%
8,CC(=O)N1CCOc2cc(S(=O)(=O)NCc3ccccc3Cl)c(C)cc21,85%
9,COc1ccc(C)cc1NC(=O)c1ccc2c(=O)n3c(nc2c1)CCCCC3,65%
10,O=C(Nc1cccc(F)c1)c1ccc(-c2ccccc2)s1,82%
11,COc1ccc(CC(=O)Nc2sc3c(c2C(=O)Nc2cccc(C)c2)CCCCC3)cc1,43% (active)
12,CN1C(=O)C(=C(C#N)C#N)c2cc(Br)ccc21,98%
13,COc1ccc(OC)c(S(=O)(=O)NCCc2sc(-c3ccc(C)cc3)nc2C)c1,94%
14,O=S(=O)(c1ccccc1)c1nnn2c1nc(NC1CCCCCC1)c1sccc12,72%
15,COc1ccc(NC(=O)c2csc3c2CCCCC3)cc1,70%
16,CCOc1ccc(C(c2c(O)cc(C)n(Cc3ccco3)c2=O)N2CCN(c3ccccc3)CC2)cc1 (configuration not stated),75%
17,CN(C)CCN(Cc1ccco1)C(=O)c1cc2c(s1)-c1ccccc1OC2,69%
18,Cc1cccc2nc(-c3ccc(N(C)C)cc3)c(Nc3ccc4c(c3)OCO4)n12,102%
19,CCc1ccc(NC(=O)C(=O)NCC(c2cccnc2)N2CCc3ccccc3C2)cc1 (configuration not stated),64%
20,O=C(NCc1ccccc1)c1ccc2nc(CCc3ccccc3)oc2c1,0% (active)
21,CN1CCc2nc3sc(C(=O)Nc4c(F)cccc4F)c(N)c3cc2C1,153%
